Laboratory results reported in PubChem BioAssay (NCI).
The panel holds about 83,000 compounds, 20% with a hit somewhere; the sample as a whole holds those more often.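 Single-dose data. Exposure time 48 hours. Values below 10 considered active.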 Values without a mark were called inactive. The source made the active and inactive calls.

Assays:
Assay in all cases: NCI-60 one-dose screen, 48 h (100 = growth as untreated, 0 = no growth, -100 = all killed)
Conditions in all cases: 10 µM
[1] = test system: SK-MEL-2 melanoma
[2] = test system: SN12C renal
[3] = test system: UO-31 renal
[4] = test system: TK-10 renal
[5] = test system: ACHN renal
[6] = test system: CAKI-1 renal
[7] = test system: A498 renal
[8] = test system: CCRF-CEM leukemia
[9] = test system: MOLT-4 leukemia
[10] = test system: SR leukemia
[11] = test system: RPMI-8226 leukemia
[12] = test system: OVCAR-8 ovarian
[13] = test system: OVCAR-5 ovarian
[14] = test system: OVCAR-4 ovarian
[15] = test system: SK-OV-3 ovarian
[16] = test system: IGROV1 ovarian
[17] = test system: OVCAR-3 ovarian
[18] = test system: HS 578T breast
[19] = test system: NCI/ADR-RES ovarian

## COc1cc(OC)cc(-c2ccc(-c3ccc(C(=N)N)cn3)o2)c1
[1]
  growth: -76.8% (active)
[2]
  growth: -50.5% (active)
[3]
  growth: -33.9% (active)
[4]
  growth: 0.358% (active)
[5]
  growth: 1.34% (active)
[6]
  growth: 16.1%
[7]
  growth: 44.1%
[8]
  growth: -25.6% (active)
[9]
  growth: -41.9% (active)
[10]
  growth: 0.771% (active)
[11]
  growth: -50% (active)
[12]
  growth: 9.75% (active)
[13]
  growth: -0.187% (active)
[14]
  growth: 23.1%
[15]
  growth: 31.2%
[16]
  growth: 27%
[17]
  growth: 19.4%
[18]
  growth: -11.6% (active)
[19]
  growth: 74.5%

## O=C1NN(c2ccccc2)C(c2cccnc2)=N/C1=C\c1cccnc1
[1]
  growth: 103%
[2]
  growth: 102%
[3]
  growth: 82.7%
[4]
  growth: 110%
[5]
  growth: 95.4%
[6]
  growth: 89%
[7]
  growth: 52.3%
[8]
  growth: -22% (active)
[9]
  growth: 96.4%
[10]
  growth: 73.6%
[11]
  growth: 83.3%
[12]
  growth: 106%
[13]
  growth: 85.8%
[14]
  growth: 94.3%
[15]
  growth: 104%
[16]
  growth: 103%
[17]
  growth: 89.8%
[18]
  growth: 87.1%
[19]
  growth: 91.2%

## Nc1nc2c(ncn2C2OC3COP(=O)(O)OC4C(COP(=O)(O)OC2C3O)OC(n2cnc3c(N)ncnc32)C4O)c(=O)[nH]1 (configuration not stated)
[1]
  growth: 115%
[2]
  growth: 106%
[3]
  growth: 104%
[4]
  growth: 112%
[5]
  growth: 105%
[6]
  growth: 100%
[7]
  growth: 5.1% (active)
[8]
  growth: 97.8%
[9]
  growth: 92.8%
[10]
  growth: 57.8%
[11]
  growth: 99.4%
[12]
  growth: 102%
[13]
  growth: 103%
[14]
  growth: 105%
[15]
  growth: 87.3%
[16]
  growth: 109%
[17]
  growth: 107%
[18]
  growth: 105%
[19]
  growth: 102%

## Cn1c([N+](=O)[O-])cnc1C=C1C(=O)c2ccccc2C1=O
[1]
  growth: 1.67% (active)
[2]
  growth: 42.9%
[3]
  growth: 20.7%
[4]
  growth: 48.8%
[5]
  growth: 37.4%
[6]
  growth: 37.3%
[7]
  growth: 70.1%
[8]
  growth: 18.4%
[9]
  growth: 21.8%
[10]
  growth: 7.25% (active)
[11]
  growth: 40.6%
[12]
  growth: 7.11% (active)
[13]
  growth: 61.3%
[14]
  growth: 56.8%
[15]
  growth: 54%
[16]
  growth: 13.8%
[17]
  growth: 38.1%
[18]
  growth: 26.4%
[19]
  growth: 44.5%

## COc1ccc(-c2oncc2-c2cc(OC)c3c(c2)OCO3)cc1
[1]
  growth: -1.77% (active)
[2]
  growth: 35.9%
[3]
  growth: 39.8%
[4]
  growth: 48.2%
[5]
  growth: 41.1%
[6]
  growth: 22.9%
[7]
  growth: 7.82% (active)
[8]
  growth: 16%
[9]
  growth: 22.4%
[10]
  growth: 7.62% (active)
[11]
  growth: 23.8%
[12]
  growth: 35.6%
[13]
  growth: 37.9%
[14]
  growth: 66.2%
[15]
  growth: 19.7%
[16]
  growth: 53.3%
[17]
  growth: 7.36% (active)
[18]
  growth: 4.09% (active)
[19]
  growth: 18.5%

## Cc1ccccc1[P+](Cc1ccccc1)(c1ccccc1)c1ccccc1
[1]
  growth: -23.1% (active)
[2]
  growth: 29.9%
[3]
  growth: 67.8%
[4]
  growth: 21.4%
[5]
  growth: 75.6%
[6]
  growth: 86.8%
[7]
  growth: 37%
[8]
  growth: 19.3%
[9]
  growth: 19.3%
[10]
  growth: 2.45% (active)
[11]
  growth: -27% (active)
[12]
  growth: 10%
[13]
  growth: 52%
[14]
  growth: 8.97% (active)
[15]
  growth: 43.7%
[16]
  growth: 14.3%
[17]
  growth: 26.4%
[18]
  growth: 54.4%
[19]
  growth: 104%

## COc1cc(-c2cc(-c3cc(OC)c(OC)c(OC)c3)nc3nc(N)[nH]c(=O)c23)ccc1Oc1ccnc2cc(Cl)ccc12
[1]
  growth: 29.2%
[2]
  growth: 31.3%
[3]
  growth: 46.3%
[4]
  growth: 92.9%
[5]
  growth: 48.4%
[6]
  growth: 38.7%
[7]
  growth: 84.9%
[8]
  growth: 18.2%
[9]
  growth: 17.7%
[10]
  growth: 5.24% (active)
[11]
  growth: 19.7%
[12]
  growth: 42.1%
[13]
  growth: 103%
[14]
  growth: 39%
[15]
  growth: 26.2%
[16]
  growth: 52.8%
[17]
  growth: -26.1% (active)
[18]
  growth: 36.3%
[19]
  growth: 21.8%

## CCOC(=O)[C@@H]1[C@H](c2ccccc2)[C@H]([N+](=O)[O-])[C@H](c2cn(-c3ccccc3)nc2C)N1Cc1ccccc1
[1]
  growth: 85.5%
[2]
  growth: 88.8%
[3]
  growth: 71.7%
[4]
  growth: 106%
[5]
  growth: 73.9%
[6]
  growth: 69%
[7]
  growth: 97.6%
[8]
  growth: 59.8%
[9]
  growth: 51.7%
[10]
  growth: 46.9%
[11]
  growth: 50%
[12]
  growth: 71.4%
[13]
  growth: 106%
[14]
  growth: 77.5%
[15]
  growth: 84.3%
[16]
  growth: 99.9%
[17]
  growth: 82.8%
[18]
  growth: 90.5%
[19]
  growth: 71.6%
